{
  "source": "PubChem BioAssay (EPA / NIEHS)",
  "note": "Calls of active or inactive are those of the source. Rule for the calls: active = hit-call score of the fitted dose curve at least 0.9, where 1 is the maximum; inactive = score below 0.9.",
  "data": [
    {"test": "CCTE_Padilla_ZF_Score.Living: CCTE's 144 Hour Post-fertilization zebrafish Assay Score for Viability, Padilla Lab (AID 2284410);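 note: larval death at 6 dpf judged by absent heartbeat or coagulation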", "description": "CCTE_Padilla_ZF_Phenotype_Score is a whole embryo, multiplexed assay using zebrafish ova exposed for 144 hours post fertilization on a 96-well plate.CCTE_Padilla_ZF_Score.Living is one of one assay component(s) measured or calculated from the CCTE_Padilla_ZF_Phenotype_Score assay. It is designed to make measurements of zebrafish development as detected with brightfield microscopy of developing zebrafish embryos.Data from the assay component CCTE_Padilla_ZF_Score.Living was analyzed into 1 assay endpoints. This assay endpoint, CCTE_Padilla_ZF_Score.Living, was analyzed in the positive analysis fitting direction relative to DMSO as the negative control and baseline of activity. Using a type of viability reporter, gain-of-signal activity can be used to understand changes in developmentals as they relate to the whole embryo. To generalize the intended target to other relatable targets, this assay endpoint is annotated to the zebrafish development intended target family, where the subfamily is embryonic mortality.\nZebrafish husbandry: Wild type adult zebrafish (Danio rerio; undefined outbred stock obtained from Aquatic Research Organisms, Hampton, NH, 03842) were housed in an AAALAC-approved animal facility at 28C with a 14:10 h light: dark cycle (lights on at 08:30 h). Adult fish (2-3 females per male; density = 15-20 adults per tank) were kept in one of several 9-liter (L) flow-through colony tanks (Aquaneering Inc., San Diego, CA). All adults in a colony tank were placed in a 2 L (static) breeding tank (Aquatic Habitats, Apopka, FL) one hour prior to light onset. Typically, adults from two to three colony tanks were mated on the same day. Two hours after light onset the adults were returned to the colony tank. All embryos were gathered from each breeder tank, pooled, and placed in a 28C water bath for 2 h, followed by two washes with 0.06% bleach (v/v) in 10% Hanks' Balanced Salt Solution (13.7 mM NaCl 0.54 mM KCl, 25 uM Na2HPO4, 130 uM CaCl2 100 um MgSO4 and 420 um NaHCO3,), hereafter referred to as Hanks' solution, for 5 min in order to remove any residual bacteria or fungi. Immediately following washing, the embryos were examined, and healthy embryos were separated from dead or unfertilized eggs and moved into fresh Hanks'. Chemical exposures: Zebrafish embryos were exposed in 96-well plates. Between 6- and 8-hours post fertilization (hpf), healthy embryos (with chorions) were transferred, one embryo per well, into 96 well (0.5 mL) microtiter plates (Cell Culture-Treated, Flat-Bottom Microplate 96 well [Corning Costar, Kennebunk, ME; Cat 09-761-145]) filled with 200 uL of Hanks' solution. A random number generator was used to assign the order in which the rows of embryos were plated in 96 well plates each week. After plating, the embryos were dosed with 0.8 uL of the chemical dosing solution then immediately sealed with AlumaSeal II (Excel Scientific Inc, Victorville, CA) to prevent volatilization of the chemicals, and then placed in a leakproof secondary container. These containers were placed in an incubator maintained on a 14:10 h light: dark cycle at 26C for rearing. On 5 dpf, live larvae were gently moved out of the plate with test chemicals and into a new 96 well mesh plate (Millipore Corp., Bedford, MA) with just the Hanks' solution. Once within the mesh well plate, the animals were rinsed with 400 uL of fresh Hanks' three times, and then the plates were covered with a non-adhesive material (Microseal A, BioRad, Hercules, CA), plate lid added, and then plate sides wrapped in Parafilm (PM992, Bermis Company, Neenah, WI), and returned to the incubator. […]", "values": [
      {"molecule": "FC(F)=C(F)C(F)(F)C(F)(F)C(F)(F)C(F)(F)C(F)(F)C(F)(F)F", "outcome": "inactive"},
      {"molecule": "O=C(Cl)C(F)(F)C(F)(F)C(F)(F)C(=O)Cl", "outcome": "inactive"},
      {"molecule": "NCC(F)(F)C(F)(F)C(F)(F)C(F)(F)F", "outcome": "inactive"},
      {"molecule": "OC(O)(C(F)C(O)(O)C(F)(F)F)C(F)(F)F", "outcome": "inactive"},
      {"molecule": "C[Si](C)(C)C(F)(F)C(F)(F)C(F)(F)F", "outcome": "inactive"},
      {"molecule": "FC(F)(F)C(F)(F)C(F)(F)C(F)(F)C(F)(F)C(F)(F)I", "outcome": "inactive"},
      {"molecule": "OCCC(F)(F)C(F)(F)C(F)(F)C(F)(F)F", "outcome": "inactive"},
      {"molecule": "FC(F)C(F)(F)COCC1CO1", "note": "(stereo not given)", "outcome": "inactive"},
      {"molecule": "O=S(=O)(O)CCC(F)(F)C(F)(F)C(F)(F)C(F)(F)C(F)(F)C(F)(F)F", "outcome": "inactive"},
      {"molecule": "FC(F)(F)COC(OCC(F)(F)F)OCC(F)(F)F", "outcome": "inactive"}
    ]}
  ]
}
